Values without a mark were called inactive. Calls come from the whole dose curve; as a rule, active = well fitted curve in the direction sought with a large enough effect; inactive = no such curve, though single readings can be large or run the other way.
biological target: Alpha-galactosidase A (Homo sapiens) (UniProt P06280); assay: Counterscreen for Glucocerebrosidase Inhibitors: qHTS Assay for Human alpha-Galactosidase at pH 4.5 (AID 992); conditions: purified enzyme, fluorogenic substrate; series mostly up to 76.9 µM; activity change, negative = inhibition: at the top concentration; note: 0% is about no effect
Sequence (P06280 whole entry, looked up): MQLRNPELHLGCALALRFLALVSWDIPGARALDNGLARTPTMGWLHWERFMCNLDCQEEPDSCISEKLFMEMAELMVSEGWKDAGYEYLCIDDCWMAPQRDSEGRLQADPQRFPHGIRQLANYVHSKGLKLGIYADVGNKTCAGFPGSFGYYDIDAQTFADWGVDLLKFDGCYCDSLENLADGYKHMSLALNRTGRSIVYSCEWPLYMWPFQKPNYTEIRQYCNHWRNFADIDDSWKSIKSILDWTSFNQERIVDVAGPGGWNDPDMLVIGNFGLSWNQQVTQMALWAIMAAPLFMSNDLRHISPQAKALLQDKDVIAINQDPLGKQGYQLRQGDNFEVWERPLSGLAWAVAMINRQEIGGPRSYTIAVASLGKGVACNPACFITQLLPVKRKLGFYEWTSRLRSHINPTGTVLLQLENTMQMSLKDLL
Summary of the method: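 Quantitative HTS: compounds tested from 0.7 nM up to 77 uM against 2 nM enzyme with 80 uM 4-MU alpha-D-galactopyranoside. The 20 min room-temperature reaction is stopped with 1M NaOH/1M glycine, pH 10.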

| Structure (SMILES) | activity change, negative = inhibition |
| --- | --- |
| C[C@H](O)C(=O)C1=Nc2c(nc(N)[nH]c2=O)NC1 | 11.7% |
| CCCC(=O)NCCc1c2n(c3ccc(OC)cc13)CCCc1ccccc1-2 | -4.28% |
| NC(N)=NC(N)=Nc1ccccc1 | -0.951% |
| CCCOC(=O)c1c(-c2ccccc2)nc(CC)c(C(=O)SCC)c1CCC | -4.02% |
| NC1(C(=O)O)CCCCC1 | -0.131% |
| O=C(O)C1=CCNCC1 | -1.04% |
| NOCC(=O)O | -4.01% |
| C[C@H](NC(=O)/C(C#N)=C/c1ccc(O)c(O)c1)c1ccccc1 | -2.64% |
| OC1(c2ccc(Cl)cc2)CCN(Cc2c[nH]c3ccccc23)CC1 | -5.65% |
| NCCS(=O)O | -1.27% |
| Nn1nnc2ccccc21 | 0.469% |
| N[C@@H](Cc1ccc(O)c(I)c1)C(=O)O | 0.494% |
| Cn1c(=O)c2[nH]c(-c3ccc(S(=O)(=O)O)cc3)nc2n(C)c1=O | 14.3% |
| CSC(=N)N | -0.387% |
| O=c1[nH]c2cc(Cl)ccc2c(O)c1-c1ccc(Oc2ccccc2)cc1 | 5.48% |
| O=c1onc2n1-c1cc(Br)ccc1OC2 | -1.44% |
| CCCCCCCCCCCCCCC[C@H](O)[C@H](N)CO | -2.95% |

From PubChem BioAssay (NCATS)
